This is a sample that favours compounds with a hit; in the whole collection about 3.5% have one here.
HSP90 refold inh: HSP90 inhibitors, primary screen, cell lysate, luminescence; Heat shock protein HSP 90 (rabbit reticulocyte lysate; luciferase refolding); Rabbit reticulocyte lysate, luciferase refolding luminescence, 3 h; inhibition, % at 5.6 µM; actives 0.91% (n = 290,000); AID 1789, 2009;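 active = inhibition above the screen-wide mean plus 3 SD, computed separately per campaign, cut at about 16% in these data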;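 also: 0% = DMSO wells and 100% = 60 µM geldanamycin wells; inhibitors lower the luminescence because luciferase stays unfolded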
TWEAK-Fn14 inh: inhibitors of TWEAK-Fn14 signaling, primary screen, luciferase reporter cells, uHTS; TWEAK-stimulated Fn14 reporter cells, luciferase luminescence, 8 h; inhibition, % at 10 µM; actives 2% (n = 360,000); AID 1159606, 2016; in the data active = inhibition above about 50%
Platelet DG rel: inhibitors of platelet dense granule secretion, primary screen, cell-based, MLPCN, human platelets | human platelet-rich plasma, SFLLRN dense granule ATP release, luminescence | inhibition, %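 (compounds screened at 7.5 µM in platelet-rich plasma)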 | actives 0.22% (n = 300,000) | AID 1663, 2009;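 active = mean replicate score, as percent of positive control, at or above 50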
PPC-1+TRAIL kill: compounds killing PPC-1 cancer cells with TRAIL present, primary screen, TRAIL potentiator project, ATPLite luminescence, uHTS. cell killing (% activity), % at 4 µM or 5 µM. AID 1443, 2008. actives 0.41% (n = 220,000). PPC-1 cells + TRAIL, ATPLite viability luminescence;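 active = cell killing above 50% in the first pass at 4 µM, then a duplicate retest at 5 µM averaging 50% or more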;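 also: plate controls were cells with TRAIL plus DMSO for no effect and medium-only wells lacking cells for full effect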
TROY NFkB inh: inhibitors of TROY-driven NF-kB signaling, primary screen, Q293 LMP1-TROYcd cells, NF-kB luciferase, uHTS; actives 0.98% (n = 360,000); Q293 LMP1-TROYcd NF-kB luciferase reporter, 4 h; inhibition, % at 10 µM;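 active = compounds whose plate-normalised and pattern-corrected inhibition of the luciferase reporter signal at the single screening dose is 50% or more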
C8 TRAIL sens: viability loss with TRAIL in NB7+C8 cells, primary screen, TRAIL sensitizer project, cell-based, ATPlite luminescence; actives 1% (n = 360,000); inhibition (viability loss, TRAIL sensitization), % at 10 µM; AID 624354, 2012;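 active = compounds causing at least 50% loss of cell viability in the single-dose screen, relative to plate controls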
HSP90 confirm: HSP90 inhibitors, confirmation, cell lysate, luminescence; shares compounds with HSP90 refold inh; rabbit reticulocyte lysate, luciferase refolding luminescence, 3 h; inhibition, % at 5.9 µM; actives 64% (n = 2,300); in the data active = inhibition above about 18%;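 also: 0% = vehicle wells and 100% = reference inhibitor wells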
FLuc counter: firefly luciferase inhibitors, HSP90 counter-screen, confirmation, artefact control for HSP90 inhibitor project, biochemical, luminescence, triplicate. purified native firefly luciferase. inhibition, % at 5.9 µM. shares compounds with HSP90 refold inh. AID 1847, 2009. actives 48% (n = 2,300);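 active = inhibition above the mean inhibition of all tested sample wells plus 3 SD, cut at about 10% in these data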;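 also: 0% = DMSO with luciferase and 100% = wells lacking luciferase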
Target sequence (P08659 whole entry, looked up): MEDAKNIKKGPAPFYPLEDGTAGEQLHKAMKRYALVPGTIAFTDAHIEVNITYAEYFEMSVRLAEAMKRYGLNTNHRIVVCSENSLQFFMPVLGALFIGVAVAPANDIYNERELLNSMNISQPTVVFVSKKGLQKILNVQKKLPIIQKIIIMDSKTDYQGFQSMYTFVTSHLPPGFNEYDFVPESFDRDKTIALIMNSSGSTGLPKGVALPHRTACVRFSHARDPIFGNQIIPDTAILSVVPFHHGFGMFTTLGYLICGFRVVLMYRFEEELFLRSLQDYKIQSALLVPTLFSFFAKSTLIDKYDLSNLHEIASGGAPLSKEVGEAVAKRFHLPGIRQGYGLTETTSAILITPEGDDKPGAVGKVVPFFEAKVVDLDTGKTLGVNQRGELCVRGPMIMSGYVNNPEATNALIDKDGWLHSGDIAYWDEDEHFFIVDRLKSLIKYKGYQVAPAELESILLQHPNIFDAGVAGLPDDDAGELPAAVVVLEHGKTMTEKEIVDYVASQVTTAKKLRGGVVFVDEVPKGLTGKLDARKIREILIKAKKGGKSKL
The depositor's hits bear a star; u = inconclusive; x = no result given.

SMILES | HSP90 refold inh | TWEAK-Fn14 inh | Platelet DG rel | PPC-1+TRAIL kill | TROY NFkB inh | C8 TRAIL sens | HSP90 confirm | FLuc counter
COC(=O)C[C@@H]1OC[C@H](C(C)C)N1S(=O)(=O)c1ccc(C)cc1 | x | x | x | x | x | -4.0 | x | x
Cc1ccc(-c2nc(-c3ccncc3)no2)cc1C | 21.0* | 49.0 | -0.9 | x | 18.4 | 26.8 | 29.0* | 25.1*
COCCCN(C(=S)Nc1c(C)cc(C)cc1C)C(C)c1ccccn1 (stereo not drawn) | -4.1 | -14.8 | -1.8 | 11.7 | 15.6 | -4.2 | x | x
COc1ccc2cc3cc(C(=O)NC4CC4)sc3nc2c1 | 21.1* | 67.0* | 20.8 | x | 26.8 | 76.8* | 47.0* | 29.2*
CCC1(OC(=O)CN(C)C)C(=O)OCc2c1cc1n(c2=O)Cc2cc3c(N)cccc3nc2-1 (stereo not drawn) | x | -31.2 | x | x | -9.0 | 25.7 | x | x
CCOc1ccc(NC(=O)c2ccc3c(=O)n(-c4ccc(OC)cc4OC)c(=S)[nH]c3c2)cc1 | 69.1* | -6.7 | 16.8 | x | 1.1 | 20.7 | 8.2 | -3.8
CCc1c(C(=O)OCc2ccccc2)[nH]c(C)c1C | -4.6 | -4.3 | -7.6 | 3.4 | -33.5 | -2.6 | x | x
Cc1oc(-c2ccc3c(c2)OCCO3)cc1C(=O)NCC(=O)O | 90.0* | 19.4 | 0.8 | x | 2.0 | 0.9 | 94.5* | 79.3*
CS(=O)(=O)N1CCN(C/C=C/c2ccccc2)CC1 | 4.3 | 16.3 | 5.8 | 9.0 | 9.0 | 1.3 | x | x
CCC(=O)Nc1nc2ccc(S(C)(=O)=O)cc2s1 | -3.9 | 7.4 | -2.4 | 1.4 | -25.9 | 4.8 | x | x
CN(C)c1ccc(N=Nc2ccc(C(=O)O)cc2)cc1 | 31.4* | 97.7* | -7.2 | x | 46.2 | 50.6* | 53.0* | 84.2*
COc1ccccc1/C=C/C=N/Nc1cccc(C(=O)O)c1 | 56.6* | -18.0 | -12.7 | x | -50.1 | 0.6 | 64.1* | 49.4*
COc1ccc(C(=O)Nn2c(SCC(=O)N3CCC(C)CC3)nc3ccccc3c2=O)cc1 | 73.4* | 97.1* | 10.0 | 49.3 | 81.2* | 52.4* | 71.2* | 67.4*
O=C(Nc1ccccn1)c1ccc(C(=O)c2ccccc2)cc1 | x | 14.7 | 2.5 | x | -37.4 | 19.7 | x | x
O=C1OCCC1Sc1nnc(-c2ccc(Cl)cc2Cl)o1 (stereo not drawn) | 33.1* | 83.1* | -2.6 | 24.8 | 52.1* | 28.7 | 66.9* | 57.3*
COc1ccc(-c2cc(C(=O)N3CCOCC3)c3ccccc3n2)cc1OC | x | -9.4 | 4.4 | x | 13.7 | -3.4 | x | x
O=C(CN1C(=O)NC2(CCCC2)C1=O)OCCOc1ccc(Cl)cc1Cl | x | 5.8 | -9.8 | x | -17.4 | -13.0 | x | x
COc1ccc(OCc2cccc(C(=O)Nn3cc([N+](=O)[O-])cn3)c2)cc1 | 18.4* | -8.0 | 0.8 | 37.0 | -25.5 | 27.7 | 61.9* | 27.5*
COCCN(C(=O)CCC(=O)Nc1ccccn1)C(C(=O)NC(C)C)c1ccc(Cl)cc1 (stereo not drawn) | 83.7* | 15.7 | 1.0 | x | -3.9 | -3.1 | 0.9 | -4.3
C#CCOCCOCCOCCNc1nc(N2CCN(C(=O)C([C@@H](C)CC)n3cc(C(N)CC(C)C)nn3)CC2)nc(N2CCN(C(=O)[C@H](CCC(=O)O)n3cc(C(N)CC(C)C)nn3)CC2)n1 (stereo partly drawn) | 0.2 | 7.0 | -5.4 | 9.4 | 8.0 | -6.4 | x | x
Cn1c(=O)n(-c2ccc(Cl)cc2)c(=O)c2c3c(sc21)COC(C)(C)C3 | 41.0* | 10.2 | -1.4 | -3.7 | 17.5 | 5.3 | -2.8 | -5.0
CCOc1cccc(/C=N/NC(=S)Nc2ccccc2[N+](=O)[O-])c1O | 74.8* | 100.0* | -14.4 | 20.3 | 90.3* | 52.6* | 71.3* | 34.3*
CC(C)(C)c1ccc(/C=N/Nc2cccc(C(=O)O)c2)cc1 | 13.5 | -40.1 | 10.4 | 12.4 | -55.0 | 33.3 | x | x
COc1ccc(C(=O)Nn2c(SCC(=O)NC3CCCCC3)nc3ccccc3c2=O)cc1 | 61.6* | 92.1* | 2.3 | 48.3 | 77.7* | 37.6 | 70.8* | 64.9*
CCN(c1ccccc1)S(=O)(=O)c1cccc(C(=O)Nc2ccc(C)cn2)c1 | 1.1 | 13.3 | 5.8 | x | 29.9 | -3.6 | x | x
SMILES | HSP90 refold inh | TWEAK-Fn14 inh | Platelet DG rel | PPC-1+TRAIL kill | TROY NFkB inh | C8 TRAIL sens | HSP90 confirm | FLuc counter
CC1(C)O[C@@H](CC(=O)O)[C@]23CO[C@H](C(=O)[C@]4(C)C2CC[C@@]2(C)[C@H](c5ccoc5)OC(=O)C5O[C@]524)[C@@H]13 (stereo partly drawn) | x | 17.0 | x | x | 9.9 | -0.5 | x | x
COc1ccc(-c2cc(C(=O)N3CCN(c4ncccn4)CC3)c3ccccc3n2)cc1OC | x | 14.6 | x | x | -5.1 | -4.4 | x | x
O=S(=O)(NCc1nc2ccccc2[nH]1)c1ccccc1 | -2.8 | -5.2 | 1.1 | x | 16.6 | -19.1 | x | x
O=C(c1cc(S(=O)(=O)N2CCOCC2)ccc1Cl)N1CCc2ccccc2C1 | -2.0 | 6.6 | -0.5 | x | 21.8 | -8.8 | x | x
Cc1ccc(C(=O)Nc2cccc(-c3ccc(N4CCOCC4)nn3)c2)cc1C | x | -25.4 | 17.7 | x | -58.6 | 43.9 | x | x
CC(=O)c1sc(NC(=O)c2ccc(COc3ccccc3Cl)o2)nc1C | 1.6 | -6.8 | -2.8 | x | -4.1 | 6.5 | x | x
Cc1ccc(C)c(S(=O)(=O)N(C)c2ccc(OC(=O)C3CCN(C(=O)Nc4ccccc4)CC3)cc2)c1 | x | 11.0 | x | x | 5.7 | 9.6 | x | x
Cc1ccc(CN(C)C(=O)CN2C(=O)NC(c3ccccc3)(c3ccccc3)C2=O)c(C)c1 | x | -3.8 | x | x | 17.3 | -0.3 | x | x
COC(=O)c1ccc(Nc2nc3ccc(C)cc3n3cnnc23)cc1 | 38.1* | 40.8 | -7.8 | x | 4.5 | -6.6 | 41.6* | 10.3*
CS/C(=C(/C#N)S(=O)(=O)c1ccc(Cl)cc1)N1CCOCC1 | 0.6 | 10.1 | 0.0 | 3.3 | -9.5 | 15.1 | x | x
CC(C)(C)c1ccc(C(=O)O/N=C(\N)c2ccccc2)cc1 | 69.1* | 104.7* | u | x | 90.1* | 92.6* | 25.1* | 20.0*
O=C(N/N=C/c1ccc(N2CCOCC2)cc1)c1ccccn1 | 26.1* | 7.4 | 25.1 | 21.3 | -17.8 | 37.0 | 14.4 | 0.6
C=CCN=C1NN=C(c2ccc3c(c2)OCCO3)CS1 | 46.9* | 66.7* | 9.7 | 31.3 | 68.9* | 35.4 | 83.0* | 79.0*
Cc1sc2ncnc(SCC(=O)c3ccc(O)cc3O)c2c1C | 19.3* | -19.6 | 4.9 | 16.7 | -2.1 | -3.2 | -10.5 | -11.4
COc1ccc(-c2cc3cc(OC)c(OC)cc3cn2)cc1 | x | -58.1 | x | x | -48.9 | -0.7 | x | x
COc1ccccc1NC(=O)O/N=C(\N)c1ccccc1 | 17.2* | -16.3 | 9.5 | 8.6 | 5.7 | -18.4 | -1.4 | -12.8

Screens deposited in PubChem BioAssay by several laboratories.
